Screening data: PubChem BioAssay, several laboratories
ADAM10 inh: inhibits human ADAM10; 370,000 tested, 0.62% active; inhibition, % at 7 µM; O14672; recombinant ADAM10, EDANS/DABCYL FRET peptide cleavage, 3 h;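 active means inhibition above a per-campaign cutoff equal to the mean of compounds falling between control-based bounds plus 3 SD, cut at about 20% in these data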;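 further: 0% = DMSO wells while the 100% control is not disclosed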
Target sequence (O14672 214-748 limits assumed): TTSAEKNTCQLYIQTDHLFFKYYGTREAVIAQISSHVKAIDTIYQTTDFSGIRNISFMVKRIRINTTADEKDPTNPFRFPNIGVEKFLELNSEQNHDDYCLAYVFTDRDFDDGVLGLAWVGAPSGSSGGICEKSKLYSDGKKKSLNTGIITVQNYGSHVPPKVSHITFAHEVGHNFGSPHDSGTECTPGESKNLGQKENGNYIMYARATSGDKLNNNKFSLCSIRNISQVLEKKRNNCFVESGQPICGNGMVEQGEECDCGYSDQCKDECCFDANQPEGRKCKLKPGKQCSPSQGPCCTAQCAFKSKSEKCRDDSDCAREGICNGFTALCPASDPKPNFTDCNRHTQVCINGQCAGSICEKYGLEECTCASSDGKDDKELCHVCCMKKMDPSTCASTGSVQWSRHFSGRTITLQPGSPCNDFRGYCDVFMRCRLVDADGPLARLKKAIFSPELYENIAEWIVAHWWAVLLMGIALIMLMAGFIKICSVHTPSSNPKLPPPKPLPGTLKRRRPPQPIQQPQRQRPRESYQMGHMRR
ADAM17 inh: ADAM17 inhibition, QFRET primary screen. recombinant ADAM17, EDANS/DABCYL FRET peptide cleavage. inhibition, % at 6.95 µM. 370,000 tested, 0.83% active. AID 720648;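 active means inhibition above the mean of compounds lying between control limits plus 3 SD, set per campaign, cut at about 8.5% in these data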;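 further: 0% = DMSO-only wells as the low control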
proKLK7 act: activators of human kallikrein-7 zymogen | AID 652039 | purified proKLK7, EDANS-DABCYL substrate fluorescence; 100% is mature enzyme control, 0% vehicle | 370,000 tested, 0.9% active | P49862 | activation, % at 7 µM;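 active means activation above the mean of all tested compounds plus 3 SD, computed per campaign excluding outliers beyond control limits, cut at about 13% in these data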
NPR1 activator: GC-A (human) enzyme activation; P16066; HEK293 GC-A cells, cGMP TR-FRET, EC30 ANP; 0% at EC30 ANP, 100% saturating ANP; activation, % at 10 µM; 370,000 tested, 0.14% active; AID 1671463; in the data active means activation above about 40%
GC-B act: GC-B (human) receptor activation; P20594; HEK293-GC-B cells, CNP EC30, cGMP TR-FRET; 0% at EC30 CNP, 100% saturating CNP; activation, % at 10 µM; 370,000 tested, 0.11% active;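 active means activation at 10 µM reaching about 35% in either raw or pattern-adjusted values, limit read from the data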
ADAM10 confirm: human ADAM10 inhibition, confirmation | ADAM10 QFRET peptide cleavage, EDANS fluorescence | 2,100 tested, 1% active | shares compounds with ADAM10 inh | inhibition, % at 6.95 µM;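 active means inhibition above about 20% chosen separately for each screening run, limit read from the data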;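 further: 0% = DMSO wells and 100% = marimastat wells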
ADAM17 counter: counter-screen for ADAM10 exosite inhibitors: inhibitors of human ADAM17. ADAM17 QFRET peptide cleavage, EDANS fluorescence. shares compounds with ADAM10 inh. AID 743214. 2,100 tested, 0.5% active. inhibition, % at 6.95 µM;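 active means mean triplicate inhibition above the solvent-only control wells' mean plus 3 SD, cut at about 12% in these data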;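 further: 0% = DMSO wells and 100% = marimastat wells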
ADAM10 ctr: inhibits human ADAM10 in ADAM17 exosite counter-screen. shares compounds with ADAM17 inh. recombinant ADAM10, EDANS/DABCYL FRET peptide cleavage, 3 h. inhibition, % at 6.95 µM. 2,900 tested, 47% active. AID 743256;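 active means mean inhibition over the triplicate runs exceeds the activity threshold set in the earlier primary screen, cut at about 20% in these data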;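 further: 0% = DMSO wells and 100% = marimastat wells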
ADAM17 confirm: confirmation of inhibitors of human ADAM17. shares compounds with ADAM17 inh. recombinant ADAM17, EDANS/DABCYL QFRET peptide cleavage. 2,900 tested, 65% active. inhibition, % at 6.95 µM;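 active means mean inhibition across replicates above the hit cutoff set in the primary screen, cut at about 8.5% in these data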;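 further: 0% = DMSO wells and 100% = marimastat wells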
Numbers without * were called inactive; i = inactive; . = no result shown. Most compounds without a hit are left out; they make up all but 2.2% or so of the library.

SMILES | ADAM10 inh | ADAM17 inh | proKLK7 act | NPR1 activator | GC-B act | ADAM10 confirm | ADAM17 counter | ADAM10 ctr | ADAM17 confirm
CC(C)(C)OC(=O)N1CCC(N[C@@H](Cc2ccccc2)C(=O)NCCc2c[nH]c3ccccc23)(C(=O)NC2CCCCC2)CC1 | 24* | 10* | . | -2 | -1 | 7 | 1 | 34* | 19*
Nc1c(-c2ccccc2)c(CSc2nc3ccccc3[nH]2)nn1-c1cccc(Cl)c1 | -1 | 2 | -4 | 4 | 0 | . | . | . | .
O=C(Nc1cccc(Cl)c1)Nc1cccc(Cl)c1 | 5 | 3 | 0 | -6 | 7 | . | . | . | .
COc1ccc(S(=O)(=O)Nc2ccccn2)c(C)c1C | -12 | -4 | 1 | 4 | 4 | . | . | . | .
CC(C)C1C(=O)N(Cc2cn(CCC3OCCO3)nn2)CCS(=O)(=O)N1Cc1ccc(-c2ccc(F)cc2Cl)cc1 (stereo not given) | 24* | 10* | 0 | -4 | -6 | 6 | 2 | 33* | 17*
O=C(COc1ncnc2ccccc12)N1CCN(c2ccccc2)CC1 | -3 | -3 | 0 | 2 | 0 | . | . | . | .
Cn1c(=O)c2cc(NC(=S)NCc3ccccc3F)ccc2n1Cc1ccc(F)cc1 | i | -480 | -3 | 5 | 7 | . | . | . | .
COc1ccc(N(CC(=O)Nc2ccc(F)cc2)S(=O)(=O)c2ccccc2[N+](=O)[O-])c(OC)c1 | 25* | 11* | 1 | -4 | -3 | 2 | 1 | 32* | 14*
O=C1C=C(c2ccc3[nH]ccc3c2)C[C@@H](c2ccc(Cl)cc2)C1 | 21* | 15* | -2 | 0 | 18 | 10 | 4 | 7 | 8
CN(Cc1ccccc1)C(=O)c1ccc(NC(=O)Cc2cccc(NC(=O)C3CCCN(C(=O)CCc4ccccc4)C3)c2)cc1 (stereo not given) | 24* | 14* | 2 | -3 | 0 | 3 | 2 | 24* | 14*
Cc1ccc([C@@H]2CC(=O)[C@@H]3CN(S(=O)(=O)c4ccc(C)cc4)[C@H](c4ccccc4F)C[C@@H]3N2S(=O)(=O)c2ccc(C)cc2)cc1 | 0 | -1 | 0 | -1 | -1 | . | . | . | .
Cc1ccc(S(=O)(=O)Nc2ccc(C(OC(=O)c3ccccc3[N+](=O)[O-])(C(F)(F)F)C(F)(F)F)cc2)cc1 | 22* | 10* | 0 | 0 | -4 | 4 | 2 | 47* | 27*
CCOC(=O)N1CCN(C(=O)C[C@@H]2C(=O)N3CCCC4=C3[C@@]2(C(=O)OCC)CCC4)CC1 | -3 | 1 | 0 | -3 | 0 | . | . | . | .
COc1cc(/C=N\NC(=O)c2ccc(Cl)cc2)ccc1Oc1ccc([N+](=O)[O-])cn1 | 24* | 11* | 0 | -4 | 1 | 4 | 1 | 15 | 8
Cc1cccc(OC(=O)Nc2ccc(C(=O)O)c(O)c2)c1 | -21 | -5 | 0 | -3 | -2 | . | . | . | .
O=C(Nc1cccc(Cl)c1)OCCOCCOC(=O)Nc1cccc(Cl)c1 | 21* | 9.8* | 1 | -10 | -2 | 4 | 2 | 20 | 13*
CC(C)c1ccc(NC(=O)C(c2ccc3c(c2)OCO3)N2CCC3(CC2)OCCO3)cc1 (stereo not given) | 19 | 7 | 0 | 4 | 3 | . | . | . | .
CC1(C(=O)OCC(=O)Nc2nc(-c3ccc(F)c(F)c3)cs2)CC1(Cl)Cl (stereo not given) | 21* | 9.3* | 0 | 13 | -4 | 8 | 2 | 24* | 16*
Cc1ccc(S(=O)(=O)Nc2ccc(NC(=O)Nc3cccc(C(F)(F)F)c3)cc2)cc1 | 41* | 22* | 0 | -10 | 0 | 9 | 3 | 43* | 19*
CCC(C)NC(=O)C1CCN(S(=O)(=O)c2ccc3[nH]c(=O)oc3c2)CC1 (stereo not given) | 1 | -4 | 1 | 3 | -2 | . | . | . | .
COc1ccc(S(=O)(=O)Nc2ccc(C)cc2)cc1N(C)S(=O)(=O)c1ccc(Cl)cc1 | 32* | 19* | 0 | -10 | -7 | 7 | 2 | 40* | 21*
Cc1ccc(-c2onc(C)c2C)cc1S(=O)(=O)N1CCOc2ccccc21 | 21* | 14* | 0 | -5 | -4 | 6 | 2 | 8 | 6
CCCn1c(C)cc(/C=C(\C#N)C(=O)OCC(=O)Nc2ccc(OC)c(Cl)c2)c1C | -3 | -4 | -4 | -4 | -2 | . | . | . | .
CCCCCCCCN1C(=O)[C@@H](CC(=O)N2CCN(C(=O)OCC)CC2)C[C@@]2(C(=O)OC)C1=C[C@H](COCc1ccccc1)O[C@@H]2C | 5 | 2 | 1 | 0 | 8 | . | . | . | .
O=C(COC(=O)CC1c2ccccc2CCN1S(=O)(=O)c1ccc(F)cc1)Nc1ccccc1 (stereo not given) | 11 | 6 | 0 | -3 | -5 | . | . | . | .
SMILES | ADAM10 inh | ADAM17 inh | proKLK7 act | NPR1 activator | GC-B act | ADAM10 confirm | ADAM17 counter | ADAM10 ctr | ADAM17 confirm
Cc1cccc(NC(=O)Nc2c(-c3ccc(C(F)(F)F)cc3)nc3ncccn23)c1 | -39 | -9 | -3 | 2 | 6 | . | . | . | .
CN(CC(=O)Nc1cccc(F)c1)CC(=O)Nc1cccc(S(=O)(=O)N2CCCCCC2)c1 | 36* | 16* | 0 | -5 | -3 | 1 | 0 | 23* | 14*
Cc1ccc(NC(=O)c2cccc(OCc3c(C)noc3C)c2)cc1S(=O)(=O)Nc1ccccc1Cl | 22* | 10* | 0 | -5 | -1 | 10 | 3 | 34* | 16*
O=C(COC(=O)c1cccc(S(=O)(=O)N2CCCCC2)c1)NCc1ccccc1 | -1 | -6 | 1 | 1 | -4 | . | . | . | .
Cn1c(SCc2ccc(C(C)(C)C)cc2)nnc1-c1ccco1 | 5 | 1 | 0 | -1 | 10 | . | . | . | .
C[C@@H]1COc2cc(F)ccc2S(=O)(=O)N1C | 2 | -3 | 0 | -4 | 5 | . | . | . | .
NC(=O)CSc1ncc(-c2ccc([N+](=O)[O-])cc2)[nH]1 | 4 | 2 | 0 | 0 | -5 | . | . | . | .
CCOc1ccc(NS(=O)(=O)c2cc(NC(=O)c3ccc(C)cc3)ccc2Cl)cc1 | 28* | 13* | 1 | -13 | -8 | 8 | 2 | 39* | 22*
O=C(COC(=O)CCSc1ccccc1)Nc1ccc(F)cc1Cl | 7 | 7 | 0 | 4 | 3 | . | . | . | .
C[C@H](CO)N1C[C@H](C)[C@@H](CN(C)Cc2ccccc2)Oc2c(NC(=O)c3ccncc3)cccc2C1=O | -4 | 1 | 1 | -1 | 2 | . | . | . | .
Cc1[nH]c2ccccc2c1C(=O)COC(=O)c1c(-c2c(F)cccc2Cl)noc1C | 26* | 13* | 0 | -29 | -19 | 5 | 2 | 32* | 17*
